The results in this text go back to PubChem BioAssay (NCATS).

Several values for one entry are separate records, joined by “and”; a condition that tells them apart may be missing. Equal entries are not always repeated. Inconclusive results are not listed. Where a call stands in place of a potency, no number is given. Activity calls are given as the source filed them. Unless noted, calls follow the shape of the dose curve; as a rule, active = well fitted curve in the direction sought with a large enough effect; inconclusive = small, poorly fitted or top-dose-only effect, or another doubt; inactive = no such curve, though single readings can be large; an effect the other way counts as inactive or inconclusive.

Assay [1] addresses Calcium and integrin-binding protein 1 (Homo sapiens) (UniProt Q99828). The assay is described as follows: Primary qHTS for Identification of Calcium Integrin Binding Protein 1 (CIB1) Competitor (AID 1508620).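 Also: GST tagged CIB1 binding a fluorescein labelled alphaIIb integrin peptide tracer; top concentration of the series differs between compounds.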 In outline:
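CIB1-GST (1 uM final) and compound incubated 15 min at room temperature before adding FITC-alphaIIb peptide tracer (100 nM final). Competition for binding read by fluorescence polarization (ex 480, em 540) after another 15 min at room temperature.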

Assay [2] deals with Cytochrome P450 2D6 (Homo sapiens) (UniProt P10635). The assay is described as follows: Cytochrome P450 family 2 subfamily D member 6 (CYP2D6) small molecule antagonists: luciferase biochemical (cell-free) qHTS assay (AID 1645840; active = well fitted curve in the direction sought with a large enough effect in the repeat runs; an effect the other way counts as inactive or inconclusive; also: nearly all actives have a fitted effect of over 55% in size; also: potency is read from the fitted curve at half-maximal effect). In outline: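 P450-Glo CYP2D6 system: proluciferin substrate converted by enzyme to luciferin, read by luminescence proportional to activity. Enzyme-substrate mix with compound 10 min at room temperature, then NADPH regeneration 1 h before detection reagent.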
Sequence of Cytochrome P450 2D6 (Homo sapiens) (P10635 whole entry, looked up): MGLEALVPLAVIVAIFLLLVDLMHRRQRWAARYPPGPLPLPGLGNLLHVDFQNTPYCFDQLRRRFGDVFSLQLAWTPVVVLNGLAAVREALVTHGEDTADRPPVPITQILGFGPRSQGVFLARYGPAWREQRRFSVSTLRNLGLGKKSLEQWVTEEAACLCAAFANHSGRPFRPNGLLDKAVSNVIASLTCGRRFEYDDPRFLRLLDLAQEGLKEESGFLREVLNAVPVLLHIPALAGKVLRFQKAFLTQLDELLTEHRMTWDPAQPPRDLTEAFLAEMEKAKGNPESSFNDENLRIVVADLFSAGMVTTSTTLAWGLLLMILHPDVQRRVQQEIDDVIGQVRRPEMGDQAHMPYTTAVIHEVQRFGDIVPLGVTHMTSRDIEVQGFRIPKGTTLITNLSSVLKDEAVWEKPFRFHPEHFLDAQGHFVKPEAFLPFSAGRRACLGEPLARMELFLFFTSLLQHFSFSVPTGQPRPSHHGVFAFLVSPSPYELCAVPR

Sequence of Calcium and integrin-binding protein 1 (Homo sapiens) (Q99828 whole entry, looked up): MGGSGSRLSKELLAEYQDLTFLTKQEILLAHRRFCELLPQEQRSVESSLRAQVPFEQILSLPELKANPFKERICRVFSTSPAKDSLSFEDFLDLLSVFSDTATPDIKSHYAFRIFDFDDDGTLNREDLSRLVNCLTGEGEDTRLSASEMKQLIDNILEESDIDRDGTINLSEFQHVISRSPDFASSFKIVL

In the case of `CCCCC1CCN(CCCN2C(=O)CCc3ccccc32)CC1`, the Potency result in assay [1] was “inactive”. For the same compound, the Potency in assay [2] is 0.756 µM (active).
As to `Cn1ncc(Cl)c1-c1cc(C(=O)NC(CN)Cc2ccc(F)c(F)c2)oc1Cl` (stereo not drawn), in assay [1], the Potency result was “inactive”. In addition, the Potency in assay [2] is 12 µM (active) and 13.5 µM (active).
`COc1cc(-c2nc(N[C@H](CO)Cc3ccccc3)ccc2C(=O)NCCOc2ccccc2)cc(OC)c1OC`: in assay [1], the Potency result was “inactive”. Further, in assay [2], the Potency is 12 µM (active).
Consider `Oc1cccc(C2NC(=S)Nc3cccc(F)c32)c1` (stereo not drawn), for which the Potency entry in assay [1] is “inactive”. In addition, the Potency in assay [2] is 7.56 µM (active).
Taken in the same sequence, the figures for `CCC(C)CNCC(=O)N1CCc2sccc2C1COc1cccc(C)c1` (stereo not drawn) were “inactive” and 0.0952 µM (active).
The corresponding values for `Cc1nc(N2CCN(C(=O)c3ccco3)CC2)c2c3c(sc2n1)CCCC3` are “inactive” and 10.7 µM (active).
Take `COc1cccc(N2CCN(C3=Nc4c(F)cccc4[C@H](CC(=O)O)N3c3cc(C(F)(F)F)ccc3OC)CC2)c1`: the Potency entry in assay [1] and in assay [2] was “inactive” throughout.
Consider `CCN(c1cc(-c2ccc(CN3CCOCC3)cc2)cc(C(=O)NCc2c(C)cc(C)[nH]c2=O)c1C)C1CCOCC1`, for which the Potency entry in assay [1] was “inactive”. In assay [2], the Potency was 23.9 µM (active).
For `O=C(CNC(=O)c1cccc(C(F)(F)F)c1)N[C@@H]1CCN(Cc2ccc(Cl)cc2)C1`, the Potency entry in assay [1] is “inactive”. Further, in assay [2], the Potency was 0.0535 µM (active).
Taken in the same sequence, the figures for `Clc1cccc(COc2cncc(N3CCNCC3)n2)c1` were “inactive” and 8.49 µM (active).
On to `Cc1cccc(CC(=O)N2CCc3c2ccc(-c2cn(C)c4ncnc(N)c24)c3F)n1`, for which the Potency result in assay [1] and in assay [2] was “inactive” each time.
For `COCc1c(Cl)ccc2c1CC[C@H]2c1ncc[nH]1`, the Potency result in assay [1] was “inactive”. Moreover, the Potency in assay [2] was 1.9 µM (active).
The corresponding values for `Cc1ccnn1-c1ccc(C(=O)N2CCN(S(=O)(=O)c3ccc(Cl)c(C(F)(F)F)c3)CC2)cc1` are “inactive” and “inactive”.
As for `Cn1cc(-c2ccc(F)c(C(F)(F)F)c2)nc1C1CCN(c2ncnc3[nH]ncc23)CC1`, the Potency result in assay [1] and in assay [2] was “inactive” throughout.
Turning to `CCOc1ccc(S(=O)(=O)N2CCCCCC2)c2ccccc12`, the Potency entry in assay [1] and in assay [2] was “inactive” each time.
Regarding `Fc1ccc(-c2nc(-c3c(F)cccc3F)[nH]c2-c2ccncc2)cc1`, the Potency result in assay [1] was “inactive”. Besides, the Potency in assay [2] is 2.68 µM (active).
Taken in the same sequence, the figures for `CC(C)C[C@@H](C(=O)N[C@@H](Cc1ccc(OCc2ccccc2)cc1)C(=O)NC(C)(C)C)N(C)Cc1ccc(C(C)(C)C)cc1` were “inactive” and “inactive”.
Taken in the same sequence, the figures for `Cc1cc(C)c(-n2cc(C)c3c(Cl)nc(C)nc32)c(C)c1` were “inactive” and “inactive”.
On to `Cc1cc(F)ccc1-c1nc(NCCN=C(N)NC#N)nc2c1ccc(=O)n2-c1c(F)cccc1F`, for which the Potency entry in assay [1] was “inactive”. Besides, the Potency in assay [2] is 19 µM (active).
Taken in the same sequence, the figures for `COc1cc2c(cc1-c1c(C)noc1C)ncc1[nH]c(=O)n(C(C)c3ccccn3)c12` (stereo not drawn) were “inactive” and “inactive”.
Turning to `CC(C)c1ccc(-c2cc(=O)c3ccccc3o2)cc1`, in assay [1], the Potency result was “inactive”. The Potency in assay [2] was 15.1 µM (active).
The corresponding values for `CC(C)NCCCn1c(Sc2cc3c(cc2I)OCO3)nc2c(N)ncnc21` are “inactive” and 0.536 µM (active).
The corresponding values for `CCn1c(-c2nonc2N)nc2c(C#CCO)ncc(OCCCN)c21` are “inactive” and “inactive”.
The corresponding values for `COC(=O)c1cc(Br)cnc1N1CCC(NC2CCCCC2)C(O)C1` (stereo not drawn) are “inactive” and 0.019 µM (active).
`Cc1[nH]c(/C=C2\C(=O)Nc3cc(-c4ccccc4)ccc32)c(C)c1CCC(=O)O`: the Potency entry in assay [1] and in assay [2] was “inactive” each time.
For `C=CCCN1CCC2(CC1)CN(C(=O)c1c(F)cccc1F)c1ccc(Cl)cc12`, the Potency entry in assay [1] was “inactive”. Moreover, the Potency in assay [2] is 0.019 µM (active).
Turning to `CCOC(=O)N1CCC(CN(Cc2ccc(Cl)cc2)Cc2ccc([N+](=O)[O-])s2)C1` (stereo not drawn), the Potency result in assay [1] was “inactive”. Besides, in assay [2], the Potency was 3.01 µM (active).
The corresponding values for `CC[C@H]1CN(c2nc(N)c(C(N)=O)nc2Cl)CCN1C1CCN(Cc2ccc(Cl)cc2)CC1` are “inactive” and 12 µM (active).
For the compound `CC(C)S(=O)(=O)c1ccc2nccc(Nc3ccc4scnc4c3)c2c1`, in assay [1], the Potency entry was “inactive”. Besides, in assay [2], the Potency was 10.7 µM (active).
Taken in the same sequence, the figures for `CS(=O)(=O)Nc1ccc2oc3c(OC(F)F)ccc(C(=O)Nc4c(Cl)cncc4Cl)c3c2c1` were “inactive” and 12 µM (active).
Taken in the same sequence, the figures for `O=C(O)c1ccc(S(=O)(=O)N(Cc2ccc(OC(F)(F)F)cc2)c2ncc(C(F)(F)F)cc2Cl)cc1` were “inactive” and “inactive”.
Taken in the same sequence, the figures for `COc1cc(NC(=O)c2cc(C3CC3)on2)c(OC)cc1Cl` were “inactive” and 2.39 µM (active).
Regarding `Clc1ccc(Cn2c(Cc3ccccc3)nc3ccccc32)cc1`, the Potency result in assay [1] was “inactive”. In assay [2], the Potency is 10.7 µM (active).
`Fc1ccc(-c2nc(-c3ccccc3F)[nH]c2-c2ccncc2)cc1`: in assay [1], the Potency entry is “inactive”. Moreover, the Potency in assay [2] was 1.2 µM (active).
The corresponding values for `Nc1nc2c(cnn2CCCc2ccc(O)cc2)c2nc(-c3ccco3)nn12` are “inactive” and “inactive”.
On to `Nc1cccc(CNC(=O)c2ccc(Oc3ccc(OCc4cccc(F)c4)cc3)nc2)c1`, for which the Potency result in assay [1] and in assay [2] was “inactive” in each case.
For the compound `COc1cc(/C=N\NC(=O)c2ccc3c(c2)OCO3)ccc1OCc1ccccc1`, the Potency result in assay [1] is “inactive”. Further, in assay [2], the Potency was 2.39 µM (active).
Taken in the same sequence, the figures for `CNc1cc2[nH]c(=O)n(-c3ccc(NC(=O)NS(=O)(=O)c4ccc(Cl)s4)cc3)c(=O)c2cc1F` were “inactive” and “inactive”.
As for `COc1ccc(-c2cnc3c(-c4cccc5ncccc45)cnn3c2)cc1`, the Potency entry in assay [1] and in assay [2] was “inactive” in each case.
